PubChem BioAssay AID2061324 (National Center for Advancing Translational Sciences (NCATS), 2025)
Inconclusive results are not listed. The source made the active and inactive calls. Calls come from the whole dose curve; as a rule, active = well fitted inhibition curve with a large enough effect; inconclusive = small, poorly fitted or top-dose-only effect; inactive = flat fitted curve, though single readings scatter.

Test: Identification of antibody-drug conjugate (ADC) payloads which are substrates of ATP-binding cassette drug efflux transporters: ABCG2-HEK293-pcDNA cell line
Conditions: ABCG2-HEK293 transfected cells viability, CellTiter-Glo, 48 h
Source text: Antibody-drug conjugates (ADCs) feature an antibody recognizing a specific protein joined to a potent toxic payload. Numerous antibody-drug conjugates have received FDA approval; however, clinical resistance arises. Resistance mechanisms include decreased expression or mutation of the antibody target, impaired payload release, or increased expression of ATP-binding cassette (ABC) efflux transporters associated with multidrug resistance. We therefore sought to characterize the interaction of ABC multidrug transporters with ADC payloads. We performed a high-throughput screen with 27 common ADC payloads using cells lines expressing ABC transporters P-glycoprotein (P-gp, encoded by ABCB1) or ABCG2 (encoded by ABCG2). Confirmatory assays were also performed using cells transfected to express P-gp, ABCG2, or MRP1 (encoded by ABCC1). Several commonly used ADC payloads were substrates of P-gp, including calicheamicin gamma1, monomethyl auristatin E, DM1, and DM4. All the pyrrolobenzodiazepines tested - SJG136, SGD-1882, SG2057, and SG3199 - were substrates of P-gp, ABCG2, and MRP1. […] These findings highlight the risk of transporter-mediated resistance with certain ADC payloads and underscore the importance of selecting payloads that evade ABC transporter recognition in future ADC development.
HEK-293 cells were transfected with empty vector (pcDNA) or vector containing the human ABCB1 (MDR-19), ABCG2 (R-5), or ABCC1 gene (MRP1) and were maintained in EMEM with 2 mg/mL G418 added to maintain transporter expression. The HeLa derivative KB-3-1 and the P-gp overexpressing KB-8-5-11 subline were maintained in DMEM; KB-8-5-11 additionally received 100 ng/mL colchicine. H460 parental cells were obtained from the Division of Cancer Treatment and Diagnosis Tumor Repository, National Cancer Institute at Frederick, MD and were cultured in RPMI. The ABCG2 expressing subline H460 MX20 was generated by selecting H460 cells in 20 nM mitoxantrone. Media in all cases was supplemented with 10% FBS and 1% penicillin-streptomycin. We explored 27 common ADC payloads, in two orthogonal, paired cell line sets-a drug selected and transfected set for each transporter--to identify substrates of the ABC transporters P-gp and ABCG2. Compounds were sourced from Levena Biopharma (San Diego, CA), Selleck Chem (Houston, TX), ChemieTek (Indianapolis, IN), or Microsource Discovery Systems (Gaylordsville, CT). Screening was performed as previously described. Briefly, cells were plated at a density of 500 cells/well in 1536 well plates with compounds added using a 1536-head pin tool (Kalypsys, San Diego CA). Cells were incubated with cytotoxic drugs and processed with CellTiter Glo reagent (Promega, Madison, WI) to determine viability after 48 hours. P-gp substrates were identified by comparing compound activity between paired sets of low-expressing (sensitive) and over-expressing (resistant) cell lines.
For CC[C@@]1(O)C(=O)OCc2c1cc1n(c2=O)Cc2cc3ccccc3nc2-1, the Potency was 15 nM (active).
With COc1cc2cc(c1Cl)N(C)C(=O)C[C@H](OC(=O)[C@H](C)N(C)C(=O)CCC(C)(C)S)[C@]1(C)OC1[C@H](C)C1C[C@@](O)(NC(=O)O1)[C@H](OC)/C=C/C=C(\C)C2 (some centres not stated) the Potency was 2.4 nM (active).
For CC[C@H](C)[C@H](NC(=O)[C@H]1CCCCN1C)C(=O)N(C)[C@H](C[C@@H](OC(C)=O)c1nc(C(=O)N[C@@H](Cc2ccccc2)C[C@H](C)C(=O)O)cs1)C(C)C, the Potency was 23.8 nM (active).
In the case of COc1cc2cc(c1Cl)N(C)C(=O)C[C@H](OC(=O)C(C)C)[C@]1(C)O[C@H]1[C@H](C)[C@@H]1C[C@@](O)(NC(=O)O1)[C@H](OC)C=CC=C(C)C2, the Potency is reported as 1.1 nM (active).
In the case of COc1cc2cc(c1Cl)N(C)C(=O)C[C@H](OC(=O)[C@H](C)N(C)C(=O)CCS)[C@]1(C)OC1[C@H](C)C1C[C@@](O)(NC(=O)O1)[C@H](OC)/C=C/C=C(\C)C2 (some centres not stated), the Potency is reported as 9.5 nM (active).
In the case of COc1cc2cc(C(=O)N3C[C@@H](CCl)c4c3cc(O)c3ccccc43)[nH]c2c(OC)c1OC, the Potency is reported as 7.5 nM (active).
With CC[C@H](C)[C@@H]([C@@H](CC(=O)N1CCC[C@H]1[C@H](OC)[C@@H](C)C(=O)N[C@H](C)[C@@H](O)c1ccccc1)OC)N(C)C(=O)[C@@H](NC(=O)[C@H](C(C)C)N(C)C)C(C)C the Potency was 9.5 nM (active).
